The list is not random: actives were taken first. Their share in the collection is about 4%.
Glioma ERSR ind – inducers of ER stress response in human glioma cells. AID 602332. 420,000 compounds, 0.02% hits. Potency, µM, for inactives: top-dose activation, hits mostly activators. U87-MG GRP78 promoter luciferase reporter, 16 h; further: potency means the concentration at half of the fitted maximal effect; series mostly up to about 76 µM; % of control where 0% means no effect; nearly all actives have a fitted effect of over 35% in size
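ERSR induction read as luciferase luminescence (Bright-Glo, 10 min at room temperature) in stably transfected human U87-MG glioma cells exposed to compounds for 16 h, using GRP78 as sensor.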
TRHR enhancer-1 – allosteric enhancers of human TRH receptor; P34981; TRHR cells, fluo-8 calcium fluorescence, EC20 TRH enhancement; enhancement, % at 2 µM; 360,000 compounds, 0.66% hits; AID 493056; in the data active means enhancement above about 30%; further: 0% is about no effect
Target sequence (P34981 whole entry, looked up): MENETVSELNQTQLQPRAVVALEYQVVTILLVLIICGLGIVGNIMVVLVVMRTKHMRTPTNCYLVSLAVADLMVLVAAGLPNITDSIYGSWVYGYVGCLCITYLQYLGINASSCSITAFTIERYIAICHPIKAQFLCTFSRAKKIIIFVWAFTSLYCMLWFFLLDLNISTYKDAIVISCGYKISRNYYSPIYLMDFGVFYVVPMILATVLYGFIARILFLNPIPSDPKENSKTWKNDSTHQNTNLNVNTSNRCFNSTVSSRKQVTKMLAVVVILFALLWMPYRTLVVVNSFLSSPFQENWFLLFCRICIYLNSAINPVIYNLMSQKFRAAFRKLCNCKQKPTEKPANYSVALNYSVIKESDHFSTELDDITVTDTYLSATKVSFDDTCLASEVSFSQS
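Enhancer read-out: after compound pinning and an initial kinetic agonist-mode read, an EC20 of TRH (10 nM final) was injected and fluo-8 calcium signal (Ex 480/Em 530) followed at 1 s/cycle for 100 cycles in TRHR-expressing cells.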
D1 agonist – activates the human D1 dopamine receptor; HEK293 T-REx D1 cells, calcium flux, agonist mode; activation, % at 2 µM; 360,000 compounds, 1% hits; P21728; AID 504660; in the data active means activation above about 30%; further: 0% is about no effect
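Agonism was scored from calcium flux recorded over 180 s (1 read/s) after pintool compound addition, following a 10-cycle baseline. Cells were inducible force-coupled HEK293 TREx D1, plated overnight at 30 C and loaded with no-wash calcium dye.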
D1 antag – blocks dopamine activation of the human D1 receptor. P21728. HEK293 TREx D1 cells, calcium flux, dopamine EC80; active compounds read low. activity change, negative = inhibition, % at 10 µM. 360,000 compounds, 3.2% hits. AID 504652; in the data active means activity change below about -30%; further: on the % scale 0 is the no-effect control and ±100 the full control effect
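Using tetracycline-induced force-coupled D1 Hek293 cells and a calcium dye, signals were followed for 180 s after compound, then for 180 s after EC80 dopamine, to detect inhibitors.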
TRHR agonist-1 – activates the human TRH receptor | activation, % at 2 µM | 360,000 compounds, 0.18% hits | TRHR cells, calcium flux fluo-8, FDSS agonist mode | AID 493084 | P34981; in the data active means activation above about 30%; further: 0% is about no effect
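Steps: seed TRHR cells overnight; add fluo-8 no-wash Ca dye, RT 30 min–1.5 h; record 10 s baseline; pin-transfer compounds; monitor fluorescence 1 cycle/s for the agonist window. Calcium increases flag candidate agonists.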
D1 potentiator – enhances dopamine response at the human D1 receptor. P21728. HEK293 TREx D1 cells, calcium flux, dopamine EC20 potentiation. potentiation, % at 10 µM. 360,000 compounds, 0.036% hits. AID 504651; in the data active means potentiation above about 30%; further: 0% is about no effect
TRHR enhancer-2 – confirmation of human TRH receptor allosteric enhancers | TRH receptor cell assay, enhancer confirmation qHTS | shares compounds with TRHR enhancer-1 | 970 tested, under 10 active | activity change, negative = inhibition, % at 46.1 µM | AID 493076;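 further: compound effect scored on response to added TRH at EC20 of 10 nM; 0% is about no effect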
TRHR agonist-2 – human TRH receptor agonism confirmation; Potency, µM (doses to about 46.1 µM), for inactives: at the top dose activation, hits mostly activators; AID 493078; TRHR-expressing cells, agonist activation read-out; shares compounds with TRHR enhancer-1; 970 compounds, 8% hits; further: potency means the concentration at half of the fitted maximal effect; 0% is about no effect; nearly all actives have a fitted effect of over 75% in size
Starred values were filed as active, the others as inactive; ? = inconclusive; nt = no result shown. Unless noted, the call rests on the fitted dose curve; in most records, active means well fitted curve in the direction sought with a large enough effect; inconclusive means small, poorly fitted or top-dose-only effect, or another doubt; inactive means no such curve, though single readings can be large; an effect the other way counts as inactive or inconclusive.

SMILES	Glioma ERSR ind	TRHR enhancer-1	D1 agonist	D1 antag	TRHR agonist-1	D1 potentiator	TRHR enhancer-2	TRHR agonist-2
O=[N+]([O-])c1ccc(N/N=C2\CC3CC=CC23)c([N+](=O)[O-])c1 (stereo not given)	-2%	4	2	-4	1	-2	nt	nt
O=C1CSC(=Nc2cccc([N+](=O)[O-])c2)N1	-3%	0	4	14	0	-4	nt	nt
C/C(=N\NC(=O)c1ccc(Cn2cc(Br)cn2)o1)c1ccc(NC(=O)c2ccoc2C)cc1	-3%	61*	1	-43*	0	-4	10	8%
CC[C@]12c3[nH]c4cc(-c5ccco5)ccc4c3CCN1C(=O)[C@@H](CC(=O)NCc1ccc(OC)c(OC)c1)C[C@@H]2C(=O)N1CCN(C(=O)c2ccco2)CC1	0%	nt	nt	nt	nt	nt	nt	nt
CCOC(=O)N1CCC(NS(=O)(=O)c2cc(Br)cc3c2N(C(=O)CC)CC3)CC1	-4%	-1	1	2	0	1	nt	nt
OCC1CCCN(c2nc3cc4c(cc3cc2CNCc2cccc(C(F)(F)F)c2)OCO4)C1 (stereo not given)	-2%	nt	nt	nt	nt	nt	nt	nt
COc1ccccc1NS(=O)(=O)c1ccc(C(=O)NCC(c2ccccc2OC)N(C)C)cc1 (stereo not given)	-5%	3	2	-1	0	-5	nt	nt
CSc1nnc(N2C(=O)C(O)=C(C(=O)c3ccco3)C2c2ccccc2)s1 (stereo not given)	0%	2	100*	19	30	3	7	6%
CN(C)CCSc1nc(-c2ccccc2)nc2c1COC(C)(C)C2	-5%	46*	2	nt	0	-4	1	2%
CS(=O)(=O)N1CCC(Oc2ccccc2C(=O)N2CCCCC2CO)CC1 (stereo not given)	-2%	-11	0	2	0	1	nt	nt
CSc1ncccc1C(=O)N1CCN(S(=O)(=O)c2ccc(C)cc2)CC1	-3%	2	1	3	1	-2	nt	nt
CSc1nnc(CCNC(=O)/C=C/c2cccc(F)c2)n1-c1ccc(F)cc1	-4%	nt	nt	nt	nt	nt	nt	nt
CC(=O)Oc1ccc(-c2cccc(C(=O)NCCO)c2)cc1	-1%	43*	1	11	0	-4	-2	-1%
O=C(CSc1nnc(-c2ccc(Cl)cc2)n1-c1ccc(Cl)cc1)N/N=C/c1ccco1	-2%	48*	1	-2	-1	-4	13	0%
CC(C)CC(=O)NC(=S)N1CCCCCC1	-4%	42*	-2	8	0	-6	?	0%
O=C(NCc1cccc(CNC(=O)C(=O)NCC2CCCO2)c1)C(=O)NCC1CCCO1 (stereo not given)	-5%	42*	1	-5	1	-4	1	-1%
NS(=O)(=O)c1ccc(NC(=O)CSC2CCCCC2)cc1	3%	45*	1	-15	0	0	-1	0%
CC1(C)CC(=O)C(C=Nc2ccc(C(=O)c3ccccc3)cc2N=CC2=C(O)CC(C)(C)CC2=O)=C(O)C1	-1%	-3	86*	-14	27	0	-4	2%
COc1cc(OC)cc(C(=O)Nc2cccnc2)c1	3%	50*	1	13	0	6	-1	3%
Cc1cccc(NC(=O)CSc2cccc3cccnc23)c1	-2%	-3	4	-11	27	-1	-13	1%
CCC(=O)N1CCC(C)(C(=O)Nc2ccc3c(c2)OCO3)C1 (stereo not given)	-2%	nt	nt	nt	nt	nt	nt	nt
Cc1ccc(-n2c(C)n[nH]c2=S)cc1C	-5%	45*	3	9	0	-9	-7	-1%
O=C(N/N=C/c1c(O)n(-c2ccc(Cl)cn2)c(=O)c2ccccc12)c1ccncc1	-3%	6	45*	-6	38*	-9	11	21µM*
O=C(NCc1ccc(F)cc1)c1ccc2c(=O)n3c(nc2c1)CCCCC3	-3%	0	1	-23	-1	-6	nt	nt
Cc1nc(CN(C)C(=O)C2CCC(=O)N(CCc3cccc(F)c3)C2)cs1 (stereo not given)	-5%	1	4	0	0	-8	nt	nt

Screening data: PubChem BioAssay, National Center for Advancing Translational Sciences (NCATS)
